Results on three compounds are retold here after PubChem BioAssay (NCI).

The structures appear in SMILES notation. The panel holds about 83,000 compounds, 20% with a hit somewhere; the sample as a whole holds those more often.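 Single-concentration screen, 48 h exposure, 96-well plates. Endpoint: percent growth. Below 10 = active.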 Active and inactive are the calls of the source.

For this assay, the system named is HL-60(TB) leukemia. As to the kind of experiment: NCI-60 one-dose screen, 48 h (100 = growth as untreated, 0 = no growth, -100 = all killed). The following applies: 10 µM unless noted.
Consider `O=c1[nH]c(-c2ccc(Cl)cc2)nc2sc3c(c12)CCCC3`, for which the growth was 90.7% (inactive).
Consider `COc1ccc(C(=O)NCCNc2nccc(-c3c(-c4ccc(F)cc4)nc4sccn34)n2)cc1`, for which the growth was 88.9% (inactive).
The figure for `COc1ccc(/C=C2\Oc3cc(OCCCN4CCCC4)ccc3C2=O)c(OC)c1` is 96.2% (inactive).
